# Compounds with a hit are over-represented: about 28% of the library has one in this group of screens.
# CYP2C19 act: human CYP2C19 activators, primary screen, biochemical, luminescence; recombinant CYP2C19, luciferin-H EGE luminescence; active compounds read high; 0 = fully inhibited enzyme, 1 = untreated enzyme; activation factor at 5 µM; 96,000 tested, under 10 active; Cytochrome P450 2C19 (Homo sapiens), P33261;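 active means activation factor of at least 2 at 5 µM in the primary screen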;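 further: 0 = wells with 2.5 mM tranylcypromine and 1 = vehicle-only wells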
# Target sequence (P33261 whole entry, looked up): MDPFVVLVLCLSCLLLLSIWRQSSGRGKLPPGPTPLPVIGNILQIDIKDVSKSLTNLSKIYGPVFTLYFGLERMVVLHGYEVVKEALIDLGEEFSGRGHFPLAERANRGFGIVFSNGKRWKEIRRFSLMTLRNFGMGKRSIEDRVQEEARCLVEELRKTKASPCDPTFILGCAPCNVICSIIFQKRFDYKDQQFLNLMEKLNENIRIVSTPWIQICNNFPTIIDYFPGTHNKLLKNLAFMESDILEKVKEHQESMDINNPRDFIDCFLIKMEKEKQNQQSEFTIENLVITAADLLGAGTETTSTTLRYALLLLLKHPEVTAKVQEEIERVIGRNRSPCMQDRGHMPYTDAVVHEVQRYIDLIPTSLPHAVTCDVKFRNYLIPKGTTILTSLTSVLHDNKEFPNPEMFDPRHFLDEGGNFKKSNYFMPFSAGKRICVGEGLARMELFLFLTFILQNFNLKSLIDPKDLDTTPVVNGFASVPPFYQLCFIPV
# CYP2C19 inhib: blockers of cytochrome P450 2C19 activity – biochemical, luminescence, ADME assay, primary screen. P33261. CYP2C19 Supersomes, luciferin-H EGE luminescence, 30 min. inhibition, % at 5 µM. hit rate 21% among 96,000. AID 778, 2007;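 active means CYP2C19 inhibition above a set limit at 5 µM in the primary screen, cut at about 50% in these data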;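 further: plate controls were negative control wells for no effect and 2.5 mM tranylcypromine positive control for full effect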
# PTK2B oligo ant: antagonists of Pyk2 self-association, primary screen, Q293 cells, FERM NanoBiT luminescence, HTS | Protein-tyrosine kinase 2-beta (Homo sapiens), Q14289 | z-score (the deposit names both 25 µM and 10 µM) | AID 1347419, 2020 | hit rate 0.83% among 99,000 | active compounds read low;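 active means Z-score of -3 or lower, scaled per plate to the spread of control and sample wells; inactive means z-score above -3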;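 further: negative z-score means lost luminescence so less FERM oligomerization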
# CYP2C9 act: human CYP2C9 activators, primary screen, biochemical, luminescence. recombinant CYP2C9, luciferin-H conversion; active compounds read high; factor 1 = untreated enzyme, 0 = blocked. hit rate 1.4% among 96,000. Cytochrome P450 2C9 (Homo sapiens), P11712. activation factor at 5 µM;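 active means activation factor of 2 or more for CYP2C9 at a 5 µM dose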;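 further: 0 = sulfaphenazole-blocked wells and 1 = vehicle-only wells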
# CYP2C9 inhib: blockers of cytochrome P450 2C9 activity – biochemical, luminescence, ADME assay, primary screen; P11712; CYP2C9 Supersomes, luciferin-H conversion; inhibition, % at 5 µM; hit rate 20% among 96,000;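 active means blocking of liver enzyme CYP2C9 beyond about 50% at 5 µM, limit read from the data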
# * = called active by the depositor; · = no result given.
SMILES,CYP2C19 act,CYP2C19 inhib,PTK2B oligo ant,CYP2C9 act,CYP2C9 inhib
COc1cc(CN2CCC(C(=O)N3CCN(c4ccccc4F)CC3)CC2)cc(OC)c1O,0.9,5,2.8,0.3,70*
Cc1ccc2c(c1)N(CC(=O)NC1CCCCC1C)C(=O)CO2 (stereo not drawn),0.6,43,-0.3,1.1,-12
O=C(N/C(=C/c1ccco1)C(=O)N1CCCCC1)c1cccs1,1.2,-20,-0.39,1.2,-23
O=C(CCc1ccc(S(=O)(=O)NCc2ccccc2)cc1)NCc1ccco1,·,·,0.25,·,·
CCOC(=O)CSC1=C(C#N)C(c2ccccc2Cl)C(C(=O)OC)C(=O)N1 (stereo not drawn),0.4,59*,-0.08,0.4,65*
N#CCSc1nnc(Cc2cccc3ccccc23)n1C1CCCCC1,0.4,57*,-2,0.6,45
C=CCOc1ccc(/C(CC)=N/O)c(OC)c1,0.9,6,-0.5,1,0
Cc1nn(-c2ccccc2)c(OC(=O)c2cccs2)c1S(=O)(=O)c1ccc([N+](=O)[O-])cc1,0.5,47,-0.9,0,99*
COc1ccc(/C(C)=N\n2cnnc2)cc1,1.1,-8,-0.77,1.2,-22
CN(C)c1nc(N2CCN(c3ccccc3)CC2)c(C#N)c(=O)o1,0,97*,-0.04,1.9,-94
Cc1oc(CC(C)C)c(CN)c1C(=O)O,1,5,0.62,0.9,8
NC(=O)CC1SC(N)=NC1=O (stereo not drawn),1,2,0.38,1,4
Clc1ccc(CSc2nnc([C@@H]3CCCN3)o2)cc1Cl,0,100*,1.4,0.6,35
CC(=O)c1ccc(-n2nnnc2SCC(=O)NNC(=O)c2ccco2)cc1,1,-2,-0.4,1,-4
COc1cccc(CNC(=O)CCn2c(=O)oc3ccccc32)c1,0.4,58*,0.74,1.2,-21
O=C(OCc1ccccc1Cl)c1ccc(-n2cnnc2)cc1,0,98*,1.5,0.1,90*
CC(C)(C)C(=O)[C@H]1[C@H](c2ccccc2)[C@@]2(N=C(c3ccccc3)OC2=O)C2c3ccccc3C=NN21 (stereo partly drawn),0.5,53*,0.1,0.7,29
COc1ccc2nc(SCC(=O)N3CCN(c4ccc(F)cc4)CC3)c(C#N)cc2c1,·,·,1.6,·,·
CCOc1ccccc1N1CCN(C(=O)c2cc3c(s2)CCC3)CC1,0.9,10,-0.2,0.6,45
Cc1ccc(N(C(=O)C2CCCC2)C2C=CS(=O)(=O)C2)cc1C (stereo not drawn),0.9,10,-0.49,0.9,5
CCOc1cccc(C(=O)Nc2ccc(N3CCN(S(C)(=O)=O)CC3)cc2)c1,0.7,34,-0.19,0.5,53*
CCOCCCn1c(SCC(=O)NCc2ccco2)nc2c(sc3ccccc32)c1=O,0.7,26,-0.56,0.3,66*
CCSCCOC(=O)C1=C(C)NC2=C(C(=O)CCC2)C1c1coc2ccccc2c1=O (stereo not drawn),0.8,17,0.07,0.5,52*
COC(=O)[C@H](CC(C)C)NC(=O)N1CCN(c2cccc(C(F)(F)F)c2)CC1,0.8,20,0.5,1.6,-61
O=C(c1ccc(COc2c(F)c(F)cc(F)c2F)o1)N1CCN(c2ccc(Cl)cc2)CC1,0.8,18,0.24,0.6,39
SMILES,CYP2C19 act,CYP2C19 inhib,PTK2B oligo ant,CYP2C9 act,CYP2C9 inhib
CCC(C)(C)n1nnnc1C(c1cccs1)N1CCc2ccccc21 (stereo not drawn),0.5,48,-0.94,0.5,53*
O=C(NCCOC(=O)c1ccncc1)c1ccccc1,0.3,71*,-0.12,0.1,92*
Cc1cnc(NC(=O)CSc2ccccc2)s1,0.7,32,-0.06,0.8,16
CCN1C(=O)C(O)(CC(=O)c2ccc(-n3cccc3)cc2)c2ccccc21 (stereo not drawn),·,·,-0.59,·,·
Cc1cccc(Oc2coc3cc(OC(=O)c4cc5ccccc5oc4=O)ccc3c2=O)c1,1.1,-11,-0.35,2.1*,-114
CCCOc1ccc(C(C(=O)OCCN(CC)CC)c2ccccc2)cc1 (stereo not drawn),1,0,1.5,0.9,11
C=CCOc1c(Br)cc(CNc2ccc(NC(=O)C(C)C)c(OC)c2)cc1OC,0.4,61*,1.5,0.5,46
CCOC(=O)C1=C(O)/C(=C/c2cc(OC)c(OC)c(OC)c2)N=C1C,1,-2,0.52,1,3
Cc1ccc(-c2cc(-c3ccccc3)c3c(N)c(S(C)(=O)=O)sc3n2)cc1,0.7,29,0.87,0.4,58*
CCN1C(=O)N(CN2CCOCC2)C2C1N(CN1CCOCC1)C(=O)N2CC (stereo not drawn),1,0,0.7,0.9,14
CCOC(=O)C(NC(=O)OC(C)C)(Nc1nccs1)C(F)(F)F (stereo not drawn),0.4,55*,0.07,1.1,-6
Cc1cccc(NC(=O)c2cc(S(=O)(=O)NCc3ccco3)ccc2F)c1C,0.8,20,0.24,0.9,13
O=C(Nc1cccc2c1CCCC2)c1ccncc1,·,·,0.03,·,·
CCc1ccc(Nc2nnc(SCC(=O)Nc3cccnc3Cl)s2)cc1,·,·,0.28,·,·
O=C(CN1CCC(C(=O)c2ccc3c(c2)OCCO3)CC1)NC1CCCC1,0.2,84*,0.34,0.8,16
CCOC(=O)c1cc2n(c1/N=C/N(C)C)-c1ccccc1C2=O,0.8,22,-0.6,0.4,62*
Cn1cccc1Cc1nnc(SCC(=O)NCc2ccco2)n1CCc1ccccc1,0.4,58*,-0.12,0.6,44
Oc1ccc(Nc2nc(-c3ccc(O)cc3)cs2)cc1,0.7,30,-1.1,1.1,-6
COc1ccc2nc3sc(C(=O)NCc4cccs4)c(N)c3cc2c1,0.2,77*,·,0.4,56*
COc1cccc(NS(=O)(=O)c2nc3nc(C)cc(C)n3n2)c1,1,-4,·,1.1,-7
Cn1nnc2cc(C(=O)N3CCSCC3)ccc21,1,-4,0.34,1.1,-5
Cc1ccc(CNC(=O)c2ccc(Cl)cc2[N+](=O)[O-])cc1,0.8,18,0.35,1.4,-44
O=C(Cc1ccccc1)Nc1cccc(-c2nnc(-c3ccco3)o2)c1,0.2,84*,-0.77,0.2,79*
Cc1nn(C(C)C(=O)N2CCN(c3ccccn3)CC2)c(=O)c2cc3occc3n12 (stereo not drawn),0.9,12,-0.98,0.8,16
COc1cc(Cn2cnnn2)ccc1O,1.1,-5,-0.01,1.6,-64
SMILES,CYP2C19 act,CYP2C19 inhib,PTK2B oligo ant,CYP2C9 act,CYP2C9 inhib
COc1cccc(NC(=O)CSc2nncn2N)c1,0.9,6,0.03,1,-3
Cc1ccc(C)c(NC(=O)CS(=O)(=O)c2c[nH]c3ccccc23)c1,0.3,70*,0.08,3.1*,-212
COc1ccccc1OCc1nc2ccccc2[nH]1,0.3,74*,0.08,0.7,26
O=C1CC(c2ccccc2)n2nc(NC(=O)c3ccccc3)nc2N1 (stereo not drawn),1.2,-17,-0.02,1.1,-13
CCCCCCCCOC(=O)C1=C(C)Nc2nnnn2C1c1cccs1 (stereo not drawn),0.2,76*,-0.81,0.1,94*
CCOC(=O)c1cccc(NC(=O)C2CCN(S(=O)(=O)c3cccs3)CC2)c1,0.1,88*,-1.6,0.2,84*
COc1cccc(C(=O)CSc2nnnn2C2CCCCC2)c1,0.6,40,0.1,0.3,68*
Cc1cccc(S(=O)(=O)N(CC(=O)Nc2ccccc2C)Cc2ccco2)c1,0.6,43,-0.15,0.5,53*
